Assay results: publication PMC7862700, “An all-to-all approach to the identification of sequence-specific readers for epigenetic DNA modifications on cytosine”

Tests used:
Assay in all cases: DAPPL (digital affinity profiling via proximity ligation, sequencing); 10 mM Tris-HCl pH 7.5, 50 mM NaCl, 1 mM DTT, 4% glycerol, room temperature, 30 min; GST-TFs on glutathione beads, 16-mer random dsDNA library, 0.1% formaldehyde crosslink after washing; high values mean tight binding
[1] = biological target: T1, FLI1 (Homo sapiens, UniProt Q01543 1-452); conditions: protein: recombinant; tags: N-terminal GST; dsDNA, one strand shown
T1 sequence: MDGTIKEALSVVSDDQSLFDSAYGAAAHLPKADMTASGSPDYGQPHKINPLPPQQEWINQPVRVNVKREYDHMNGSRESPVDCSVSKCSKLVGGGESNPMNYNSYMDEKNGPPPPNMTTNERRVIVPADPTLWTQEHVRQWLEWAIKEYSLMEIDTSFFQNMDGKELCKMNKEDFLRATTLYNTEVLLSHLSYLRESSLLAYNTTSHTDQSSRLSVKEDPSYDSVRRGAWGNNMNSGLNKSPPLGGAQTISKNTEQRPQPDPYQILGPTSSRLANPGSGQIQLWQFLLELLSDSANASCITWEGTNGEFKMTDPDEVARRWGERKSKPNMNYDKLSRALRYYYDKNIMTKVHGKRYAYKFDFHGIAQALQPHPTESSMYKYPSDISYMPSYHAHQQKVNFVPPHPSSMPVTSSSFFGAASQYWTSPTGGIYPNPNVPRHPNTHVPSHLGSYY
In short: (§1)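 Human transcription factors fused to GST were expressed in yeast, captured on glutathione beads, given DNA barcodes and pooled with a GST-only negative control. Pools were incubated with 200 nmole of a 16-mer random double-stranded DNA library in Tris/NaCl/DTT/glycerol buffer at room temperature for 30 min. They were then washed, crosslinked with 0.1% formaldehyde, proximity-ligated (BsaI/T4 ligase, 1 h, 37 °C), PCR-amplified and sequenced on an Illumina NextSeq500. Binding signal is each 6-mer's read frequency for a factor divided by its frequency for the GST control.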

[2] = biological target: T2, ELK1 (Homo sapiens, UniProt P19419 1-428); conditions: protein: recombinant; tags: N-terminal GST; dsDNA, one strand shown
T2 sequence: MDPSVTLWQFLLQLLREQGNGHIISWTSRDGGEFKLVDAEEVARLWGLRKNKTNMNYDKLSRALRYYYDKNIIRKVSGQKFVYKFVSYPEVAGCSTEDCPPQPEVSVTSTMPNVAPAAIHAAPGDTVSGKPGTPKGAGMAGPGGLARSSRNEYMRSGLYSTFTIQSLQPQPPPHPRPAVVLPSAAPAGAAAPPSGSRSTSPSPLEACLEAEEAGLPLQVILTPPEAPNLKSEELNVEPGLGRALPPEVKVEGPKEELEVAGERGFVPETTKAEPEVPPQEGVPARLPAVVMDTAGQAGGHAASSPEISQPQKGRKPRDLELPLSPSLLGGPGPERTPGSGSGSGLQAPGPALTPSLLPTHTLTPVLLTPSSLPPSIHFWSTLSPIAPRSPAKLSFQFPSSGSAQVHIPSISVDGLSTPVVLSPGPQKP
In short: as §1

[3] = biological target: T3, GABPA (Homo sapiens, UniProt Q06546 1-454); conditions: protein: recombinant; tags: N-terminal GST; dsDNA, one strand shown
T3 sequence: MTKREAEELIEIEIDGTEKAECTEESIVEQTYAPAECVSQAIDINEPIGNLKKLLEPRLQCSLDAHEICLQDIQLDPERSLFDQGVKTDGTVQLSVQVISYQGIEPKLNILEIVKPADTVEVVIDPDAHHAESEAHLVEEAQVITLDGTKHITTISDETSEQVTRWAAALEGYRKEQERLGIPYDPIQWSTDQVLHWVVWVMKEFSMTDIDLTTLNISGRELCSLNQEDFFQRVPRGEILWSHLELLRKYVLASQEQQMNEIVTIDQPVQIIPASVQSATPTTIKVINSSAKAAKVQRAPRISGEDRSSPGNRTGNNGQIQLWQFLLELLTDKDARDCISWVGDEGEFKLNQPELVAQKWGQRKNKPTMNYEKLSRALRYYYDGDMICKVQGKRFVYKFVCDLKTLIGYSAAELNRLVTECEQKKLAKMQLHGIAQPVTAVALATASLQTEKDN
In short: as §1

[4] = biological target: T4, ERG (Homo sapiens, UniProt P11308 1-479); conditions: protein: recombinant; tags: N-terminal GST; dsDNA, one strand shown
T4 sequence: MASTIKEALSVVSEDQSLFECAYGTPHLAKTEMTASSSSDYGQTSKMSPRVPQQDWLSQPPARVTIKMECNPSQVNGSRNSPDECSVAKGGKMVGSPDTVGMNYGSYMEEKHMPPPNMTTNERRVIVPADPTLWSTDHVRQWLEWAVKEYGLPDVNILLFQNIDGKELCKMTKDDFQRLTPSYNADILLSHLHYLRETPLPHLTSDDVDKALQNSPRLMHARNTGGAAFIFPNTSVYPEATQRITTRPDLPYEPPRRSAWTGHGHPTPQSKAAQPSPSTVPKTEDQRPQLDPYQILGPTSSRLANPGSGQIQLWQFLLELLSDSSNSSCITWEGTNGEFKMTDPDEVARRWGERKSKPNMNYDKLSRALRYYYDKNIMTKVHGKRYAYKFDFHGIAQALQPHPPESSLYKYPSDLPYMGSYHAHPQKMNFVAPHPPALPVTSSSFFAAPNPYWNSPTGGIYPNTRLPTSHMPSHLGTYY
In short: as §1

[5] = biological target: ELF1 (Homo sapiens, UniProt P32519 1-619); conditions: protein: recombinant; tags: N-terminal GST; dsDNA, one strand shown
In short: as §1

[6] = biological target: T5, EHF (Homo sapiens, UniProt Q9NZC4 1-300); conditions: protein: recombinant; tags: N-terminal GST; dsDNA, one strand shown
T5 sequence: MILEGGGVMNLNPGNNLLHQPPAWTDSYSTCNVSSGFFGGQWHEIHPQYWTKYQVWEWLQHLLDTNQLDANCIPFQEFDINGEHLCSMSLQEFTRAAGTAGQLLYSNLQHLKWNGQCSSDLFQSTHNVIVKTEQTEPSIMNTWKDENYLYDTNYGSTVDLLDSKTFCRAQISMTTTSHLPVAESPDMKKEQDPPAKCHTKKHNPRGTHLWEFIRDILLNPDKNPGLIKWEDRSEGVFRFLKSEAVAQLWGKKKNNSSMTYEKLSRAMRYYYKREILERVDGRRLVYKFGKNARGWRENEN
In short: as §1

[7] = biological target: SPI1 (Homo sapiens, UniProt P17947 1-270); conditions: protein: recombinant; tags: N-terminal GST; dsDNA, one strand shown
In short: as §1

[8] = biological target: SPIB (Homo sapiens, UniProt Q01892 1-262); conditions: protein: recombinant; tags: N-terminal GST; dsDNA, one strand shown
In short: as §1

[9] = biological target: T6, ELK3 (Homo sapiens, UniProt P41970 1-407); conditions: protein: recombinant; tags: N-terminal GST; dsDNA, one strand shown
T6 sequence: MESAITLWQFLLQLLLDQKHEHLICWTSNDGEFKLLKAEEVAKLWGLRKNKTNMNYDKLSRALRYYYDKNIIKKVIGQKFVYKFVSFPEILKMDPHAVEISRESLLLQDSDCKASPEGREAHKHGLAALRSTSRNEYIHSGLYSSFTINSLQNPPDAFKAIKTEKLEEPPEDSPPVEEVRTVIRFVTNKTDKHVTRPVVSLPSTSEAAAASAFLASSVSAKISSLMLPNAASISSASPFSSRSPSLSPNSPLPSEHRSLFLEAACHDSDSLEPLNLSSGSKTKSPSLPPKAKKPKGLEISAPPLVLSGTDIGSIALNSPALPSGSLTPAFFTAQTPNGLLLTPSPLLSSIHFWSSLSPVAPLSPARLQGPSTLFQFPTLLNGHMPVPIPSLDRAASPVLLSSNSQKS
In short: as §1

[10] = biological target: T7, FEV (Homo sapiens, UniProt Q99581 1-238); conditions: protein: recombinant; tags: N-terminal GST; dsDNA, one strand shown
T7 sequence: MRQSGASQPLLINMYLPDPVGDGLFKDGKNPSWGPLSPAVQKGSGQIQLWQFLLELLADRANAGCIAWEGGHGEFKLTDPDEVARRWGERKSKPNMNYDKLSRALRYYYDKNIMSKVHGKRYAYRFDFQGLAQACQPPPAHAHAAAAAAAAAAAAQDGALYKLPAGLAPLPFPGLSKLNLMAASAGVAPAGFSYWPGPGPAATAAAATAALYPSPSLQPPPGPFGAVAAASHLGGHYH
In short: as §1

[11] = biological target: ETV5 (Homo sapiens, UniProt P41161 1-510); conditions: protein: recombinant; tags: N-terminal GST; dsDNA, one strand shown
In short: as §1

[12] = biological target: HSF1 (Homo sapiens, UniProt Q00613 1-529); conditions: protein: recombinant; tags: N-terminal GST; chain copies: 3; dsDNA, one strand shown
In short: as §1

[13] = biological target: T8, SPIC (Homo sapiens, UniProt Q8N5J4 1-248); conditions: protein: recombinant; tags: N-terminal GST; dsDNA, one strand shown
T8 sequence: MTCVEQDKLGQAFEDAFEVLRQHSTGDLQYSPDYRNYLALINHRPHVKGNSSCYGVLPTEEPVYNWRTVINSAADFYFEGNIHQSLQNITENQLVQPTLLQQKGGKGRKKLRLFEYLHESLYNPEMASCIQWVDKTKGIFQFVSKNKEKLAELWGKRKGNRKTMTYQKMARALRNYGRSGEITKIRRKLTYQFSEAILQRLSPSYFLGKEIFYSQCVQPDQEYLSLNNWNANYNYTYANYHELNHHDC
In short: as §1

[14] = biological target: ELF4 (Homo sapiens, UniProt Q99607 1-663); conditions: protein: recombinant; tags: N-terminal GST; dsDNA, one strand shown
In short: as §1

[15] = biological target: T9, ELK4 (Homo sapiens, UniProt P28324-2 1-405); conditions: protein: recombinant; tags: N-terminal GST; dsDNA, one strand shown
T9 sequence: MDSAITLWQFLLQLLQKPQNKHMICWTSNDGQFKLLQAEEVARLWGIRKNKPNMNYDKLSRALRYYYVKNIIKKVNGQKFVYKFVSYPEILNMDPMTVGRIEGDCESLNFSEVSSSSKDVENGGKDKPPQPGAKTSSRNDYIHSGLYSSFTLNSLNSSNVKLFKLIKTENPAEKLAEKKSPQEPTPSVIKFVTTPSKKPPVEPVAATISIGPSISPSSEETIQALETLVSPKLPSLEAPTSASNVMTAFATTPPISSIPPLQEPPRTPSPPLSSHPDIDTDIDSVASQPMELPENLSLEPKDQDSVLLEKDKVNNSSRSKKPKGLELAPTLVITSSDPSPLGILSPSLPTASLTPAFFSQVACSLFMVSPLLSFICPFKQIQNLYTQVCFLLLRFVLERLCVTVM
In short: as §1

[16] = biological target: T10, ETV2 (Homo sapiens, UniProt O00321 1-342); conditions: protein: recombinant; tags: N-terminal GST; dsDNA, one strand shown
T10 sequence: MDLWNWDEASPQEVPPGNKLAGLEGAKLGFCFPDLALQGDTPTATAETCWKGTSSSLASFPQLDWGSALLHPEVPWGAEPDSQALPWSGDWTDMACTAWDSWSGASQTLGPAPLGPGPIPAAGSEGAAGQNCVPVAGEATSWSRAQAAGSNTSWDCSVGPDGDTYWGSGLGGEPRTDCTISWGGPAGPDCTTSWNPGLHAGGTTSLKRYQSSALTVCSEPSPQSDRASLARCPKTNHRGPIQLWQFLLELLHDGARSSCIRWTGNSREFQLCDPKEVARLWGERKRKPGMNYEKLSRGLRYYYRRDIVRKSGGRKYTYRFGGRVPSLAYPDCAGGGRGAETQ
In short: as §1

[17] = biological target: T11, ELF3 (Homo sapiens, UniProt P78545 1-371); conditions: protein: recombinant; tags: N-terminal GST; dsDNA, one strand shown
T11 sequence: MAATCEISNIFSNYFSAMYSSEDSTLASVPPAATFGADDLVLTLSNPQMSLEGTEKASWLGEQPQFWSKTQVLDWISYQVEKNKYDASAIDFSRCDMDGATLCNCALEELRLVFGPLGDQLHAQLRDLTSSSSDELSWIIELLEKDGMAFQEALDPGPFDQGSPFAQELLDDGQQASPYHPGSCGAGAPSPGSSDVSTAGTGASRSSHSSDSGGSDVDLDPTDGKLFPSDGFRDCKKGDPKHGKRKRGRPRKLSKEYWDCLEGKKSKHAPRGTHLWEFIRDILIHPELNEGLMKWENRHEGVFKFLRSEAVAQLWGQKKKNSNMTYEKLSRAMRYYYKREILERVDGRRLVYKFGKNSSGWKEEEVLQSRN
In short: as §1

[18] = biological target: CRX (Homo sapiens, UniProt O43186 1-299); conditions: protein: recombinant; tags: N-terminal GST; dsDNA, one strand shown
In short: as §1

[19] = biological target: ETV1 (Homo sapiens, UniProt P50549 1-477); conditions: protein: recombinant; tags: N-terminal GST; dsDNA, one strand shown
In short: as §1

ETV1, sequence (P50549 whole entry): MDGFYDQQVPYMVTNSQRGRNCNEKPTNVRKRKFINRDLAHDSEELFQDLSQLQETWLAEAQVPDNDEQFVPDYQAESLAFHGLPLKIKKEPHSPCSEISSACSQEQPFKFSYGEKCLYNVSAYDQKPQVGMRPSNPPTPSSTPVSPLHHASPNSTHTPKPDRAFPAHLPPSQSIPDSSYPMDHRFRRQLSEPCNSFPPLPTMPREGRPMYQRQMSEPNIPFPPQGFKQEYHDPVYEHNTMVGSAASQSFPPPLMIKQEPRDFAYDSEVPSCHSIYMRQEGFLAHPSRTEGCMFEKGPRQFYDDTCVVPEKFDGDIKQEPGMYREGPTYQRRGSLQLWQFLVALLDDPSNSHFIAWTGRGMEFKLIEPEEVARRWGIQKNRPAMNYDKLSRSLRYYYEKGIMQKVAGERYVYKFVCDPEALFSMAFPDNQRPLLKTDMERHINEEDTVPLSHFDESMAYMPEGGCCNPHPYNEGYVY
HSF1, sequence (Q00613 whole entry): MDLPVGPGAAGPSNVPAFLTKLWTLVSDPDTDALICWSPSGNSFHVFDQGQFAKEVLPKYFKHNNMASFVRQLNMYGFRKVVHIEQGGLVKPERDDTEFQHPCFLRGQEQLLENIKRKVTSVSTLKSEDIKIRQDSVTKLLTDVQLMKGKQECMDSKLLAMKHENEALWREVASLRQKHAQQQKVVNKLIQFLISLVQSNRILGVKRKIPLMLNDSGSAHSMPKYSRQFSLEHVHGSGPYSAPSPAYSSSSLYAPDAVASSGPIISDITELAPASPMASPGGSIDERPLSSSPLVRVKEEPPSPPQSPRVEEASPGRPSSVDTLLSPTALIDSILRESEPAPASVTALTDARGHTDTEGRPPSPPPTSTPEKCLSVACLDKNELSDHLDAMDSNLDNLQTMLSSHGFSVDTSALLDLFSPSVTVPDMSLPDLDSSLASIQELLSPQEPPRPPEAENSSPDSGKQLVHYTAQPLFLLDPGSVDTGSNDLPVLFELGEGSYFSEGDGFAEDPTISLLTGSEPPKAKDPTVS
CRX, sequence (O43186 whole entry): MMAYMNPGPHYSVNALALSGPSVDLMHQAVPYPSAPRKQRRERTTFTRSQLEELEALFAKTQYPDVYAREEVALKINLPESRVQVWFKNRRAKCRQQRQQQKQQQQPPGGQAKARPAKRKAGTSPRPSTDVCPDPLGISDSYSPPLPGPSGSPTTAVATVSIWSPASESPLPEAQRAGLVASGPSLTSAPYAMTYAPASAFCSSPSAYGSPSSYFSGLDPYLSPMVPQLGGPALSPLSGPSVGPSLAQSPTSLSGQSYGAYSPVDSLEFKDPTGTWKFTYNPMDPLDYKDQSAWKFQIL
ETV5, sequence (P41161 whole entry): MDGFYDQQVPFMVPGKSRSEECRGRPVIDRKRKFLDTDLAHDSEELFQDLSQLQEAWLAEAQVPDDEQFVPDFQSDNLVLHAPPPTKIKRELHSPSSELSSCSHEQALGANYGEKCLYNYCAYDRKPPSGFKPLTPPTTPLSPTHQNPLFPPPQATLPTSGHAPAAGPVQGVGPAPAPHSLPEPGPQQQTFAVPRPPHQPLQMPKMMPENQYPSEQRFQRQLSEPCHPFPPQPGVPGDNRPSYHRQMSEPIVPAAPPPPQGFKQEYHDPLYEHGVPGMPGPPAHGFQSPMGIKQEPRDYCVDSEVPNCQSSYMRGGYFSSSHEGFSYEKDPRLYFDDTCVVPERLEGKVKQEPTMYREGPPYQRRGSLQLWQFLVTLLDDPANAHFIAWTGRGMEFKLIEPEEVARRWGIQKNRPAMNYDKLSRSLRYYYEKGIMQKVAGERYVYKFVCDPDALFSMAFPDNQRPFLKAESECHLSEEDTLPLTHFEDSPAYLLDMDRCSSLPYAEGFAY
SPIB, sequence (Q01892 whole entry): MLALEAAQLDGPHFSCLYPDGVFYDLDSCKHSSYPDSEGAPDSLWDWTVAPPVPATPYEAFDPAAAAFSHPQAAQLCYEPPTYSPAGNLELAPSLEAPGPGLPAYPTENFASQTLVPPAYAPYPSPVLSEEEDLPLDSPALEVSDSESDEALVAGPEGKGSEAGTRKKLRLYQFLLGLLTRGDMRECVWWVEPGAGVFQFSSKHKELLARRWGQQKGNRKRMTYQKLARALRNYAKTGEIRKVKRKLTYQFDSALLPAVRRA
ELF4, sequence (Q99607 whole entry): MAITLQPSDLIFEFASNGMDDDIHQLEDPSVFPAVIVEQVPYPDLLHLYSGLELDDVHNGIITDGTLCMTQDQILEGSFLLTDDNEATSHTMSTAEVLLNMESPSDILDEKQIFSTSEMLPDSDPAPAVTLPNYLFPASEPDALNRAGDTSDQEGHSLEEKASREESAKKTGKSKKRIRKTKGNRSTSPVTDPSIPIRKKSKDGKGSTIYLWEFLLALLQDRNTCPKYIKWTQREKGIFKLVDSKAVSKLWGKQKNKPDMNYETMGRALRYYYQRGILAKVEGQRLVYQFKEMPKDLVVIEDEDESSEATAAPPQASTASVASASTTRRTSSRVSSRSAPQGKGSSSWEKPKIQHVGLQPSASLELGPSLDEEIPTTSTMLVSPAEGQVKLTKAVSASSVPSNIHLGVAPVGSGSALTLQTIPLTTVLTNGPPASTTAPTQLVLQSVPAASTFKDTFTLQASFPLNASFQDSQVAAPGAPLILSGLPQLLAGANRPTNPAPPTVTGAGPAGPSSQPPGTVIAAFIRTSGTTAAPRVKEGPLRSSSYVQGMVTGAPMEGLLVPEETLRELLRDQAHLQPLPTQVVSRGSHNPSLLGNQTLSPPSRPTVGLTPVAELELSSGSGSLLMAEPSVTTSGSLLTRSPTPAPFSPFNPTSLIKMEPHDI
ELF1, sequence (P32519 whole entry): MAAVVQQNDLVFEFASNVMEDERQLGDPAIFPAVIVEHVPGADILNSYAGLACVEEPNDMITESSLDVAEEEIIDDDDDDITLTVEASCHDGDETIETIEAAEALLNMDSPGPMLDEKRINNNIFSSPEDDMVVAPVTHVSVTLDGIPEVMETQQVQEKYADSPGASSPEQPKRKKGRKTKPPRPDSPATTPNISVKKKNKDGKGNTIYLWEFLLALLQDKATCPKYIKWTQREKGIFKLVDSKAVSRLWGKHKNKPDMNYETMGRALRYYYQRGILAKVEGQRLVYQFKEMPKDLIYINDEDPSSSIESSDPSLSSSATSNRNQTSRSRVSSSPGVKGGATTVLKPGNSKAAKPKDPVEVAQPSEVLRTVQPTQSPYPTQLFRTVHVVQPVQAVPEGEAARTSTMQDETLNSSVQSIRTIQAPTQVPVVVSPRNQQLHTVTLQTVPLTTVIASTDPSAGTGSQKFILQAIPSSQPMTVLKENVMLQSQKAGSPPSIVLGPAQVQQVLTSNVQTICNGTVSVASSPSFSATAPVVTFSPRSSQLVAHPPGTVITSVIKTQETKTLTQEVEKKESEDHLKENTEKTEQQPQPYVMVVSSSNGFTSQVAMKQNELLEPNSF

With CCGTCT the binding signal [1] was 1.41 fold enrichment (6-mer frequency, TF over GST control), the binding signal [2] was 1.32 fold enrichment (6-mer frequency, TF over GST control) and the binding signal [3] was 1.43 fold enrichment (6-mer frequency, TF over GST control). For the same sequence, the binding signal [4] was 1.28 fold enrichment (6-mer frequency, TF over GST control), the binding signal [5] was 1.46 fold enrichment (6-mer frequency, TF over GST control) and the binding signal [6] was 1.34 fold enrichment (6-mer frequency, TF over GST control). For the same sequence, the binding signal [7] was 1.43 fold enrichment (6-mer frequency, TF over GST control), the binding signal [8] was 1.45 fold enrichment (6-mer frequency, TF over GST control) and the binding signal [9] was 1.36 fold enrichment (6-mer frequency, TF over GST control). The binding signal [10] was 1.3 fold enrichment (6-mer frequency, TF over GST control), the binding signal [11] was 1.36 fold enrichment (6-mer frequency, TF over GST control) and the binding signal [12] was 1.29 fold enrichment (6-mer frequency, TF over GST control). The binding signal [13] was 1.45 fold enrichment (6-mer frequency, TF over GST control), the binding signal [14] was 1.37 fold enrichment (6-mer frequency, TF over GST control) and the binding signal [15] was 1.4 fold enrichment (6-mer frequency, TF over GST control). For the same sequence, the binding signal [16] was 1.32 fold enrichment (6-mer frequency, TF over GST control), the binding signal [17] was 1.25 fold enrichment (6-mer frequency, TF over GST control) and the binding signal [18] was 1.26 fold enrichment (6-mer frequency, TF over GST control). For the same sequence, the binding signal [19] was 1.38 fold enrichment (6-mer frequency, TF over GST control).
